This is a sample that favours compounds with a hit; in the whole collection about 4.5% have one here.
EBNA-1 inhibitor: EBNA-1 DNA-binding inhibitors, primary screen, biochemical, fluorescence polarization; inhibition, % at 14.8 µM; 0.34% of 300,000 active; in the data active means inhibition above about 28%
ZTA DNA inh: blocks Epstein-Barr virus ZTA, an EBNA-1 counter-screen | P03206 | ZTA-DNA binding, fluorescence polarization | inhibition, % at 11 µM | 0.15% of 320,000 active | AID 2234; in the data active means inhibition above about 33%
Target sequence (P03206 whole entry, looked up): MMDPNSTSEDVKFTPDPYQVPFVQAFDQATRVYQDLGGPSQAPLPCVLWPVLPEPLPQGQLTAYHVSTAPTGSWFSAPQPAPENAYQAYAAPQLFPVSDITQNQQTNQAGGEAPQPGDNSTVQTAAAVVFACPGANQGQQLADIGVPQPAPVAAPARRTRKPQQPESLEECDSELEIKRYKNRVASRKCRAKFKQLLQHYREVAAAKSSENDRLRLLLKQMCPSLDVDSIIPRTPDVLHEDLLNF
GRIN3A LBD mod: binders of NR3A ligand-binding domain, primary screen, biophysical, differential scanning fluorimetry, uHTS. Glutamate receptor ionotropic, NMDA 3A (GRIN3A) ligand-binding domain. AID 1259313, 2017. 2.5% of 340,000 active. Tm shift relative to glycine control, % at 25 µM. NR3A LBD differential scanning fluorimetry, Tm shift; 0% = protein alone, 100% = glycine-bound protein;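 active means melting temperature shift of at least 10% of the positive control shift, at one fixed dose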
dFosB activator: activators of delta FosB homodimer, primary screen, biochemical, fluorescence polarization, TAMRA-CDK5 oligo, single point; purified delta FosB; percent of positive-control signal above neutral wells; activation, % at 25 µM; 0.99% of 340,000 active; AID 493131, 2011;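 active means mean activation above about 17%, with every replicate also reaching it, limit read from the data, passing the limit was not always enough; inconclusive means only one of the two conditions met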
Target sequence (P13346 whole entry, looked up): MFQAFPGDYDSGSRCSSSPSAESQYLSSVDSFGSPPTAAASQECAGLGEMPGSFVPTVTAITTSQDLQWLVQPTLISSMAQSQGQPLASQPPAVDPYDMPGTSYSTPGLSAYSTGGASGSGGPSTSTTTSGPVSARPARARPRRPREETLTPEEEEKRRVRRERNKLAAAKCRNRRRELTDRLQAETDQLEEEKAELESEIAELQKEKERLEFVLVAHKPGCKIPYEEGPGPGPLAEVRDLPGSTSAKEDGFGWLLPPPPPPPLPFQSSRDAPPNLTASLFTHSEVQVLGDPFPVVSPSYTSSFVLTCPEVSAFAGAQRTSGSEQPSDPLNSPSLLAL
Rpn11 inh: Rpn11 (PSMD14) deubiquitinase inhibitors, primary screen, biochemical, fluorescence polarization, uHTS. AID 588493, 2011. 26S proteasome non-ATPase regulatory subunit 14 (Homo sapiens), O00487. human 26S proteasome, Ub4-pepOG fluorescence polarization; 20S core pre-blocked with epoxomicin. 0.59% of 360,000 active. inhibition, % at 20 µM;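 active means inhibition at 20 µM, scaled to each plate's controls, above about 33%, limit read from the data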
TPT1 inhibitor: Candida albicans TPT1 enzyme inhibitors, primary screen, biochemical, fluorescence polarization; tRNA 2'-phosphotransferase TPT1 (Candida albicans SC5314); recombinant caTPT1, FP RNA substrate dephosphorylation; inhibition, % at 5 µM; 0.81% of 300,000 active; AID 1962, 2009;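 active means inhibition above the mean of all tested compounds plus 3 SD, set per screening campaign, cut at about 24% in these data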;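 further: plate controls were DMSO alone for no effect and ferristatin control at 100 nM for full effect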
Active calls of the source: *; ? = inconclusive; nt = not tested or not shown.

SMILES	EBNA-1 inhibitor	ZTA DNA inh	GRIN3A LBD mod	dFosB activator	Rpn11 inh	TPT1 inhibitor
c1ccc(CSc2ccc(-c3cccs3)nn2)cc1	7.7	2.8	19.1*	-4.2	-6.5	-1.7
O=C(COC(=O)CCc1nc2ccccc2c(=O)[nH]1)NC(=O)NC1CCCC1	-5.5	-8.1	11.6*	-2.9	-4.6	-1.0
O=S(=O)(NCc1cn2ccccc2n1)c1cccs1	-11.7	-6.1	-0.9	0.5	-1.9	-2.1
Cn1c(N)c(C(=O)CSc2nnc(Cc3cccs3)n2C2CC2)c(=O)n(C)c1=O	nt	11.3	1.1	-19.0	-5.4	nt
COc1ccc(Br)cc1S(=O)(=O)Nc1cccc(C)n1	-6.0	-6.2	0.2	2.0	-1.9	-0.8
CN(CC#CC(O)(c1ccccc1)c1ccccc1)C(C)(C)C	0.2	-9.0	1.1	-4.5	-4.1	1.0
Cc1cc(O)c(NC(=O)c2cccc([N+](=O)[O-])c2)cc1C	8.1	-0.2	16.5*	9.9	-1.3	-2.8
CCC(C)(C)NC(=S)Nc1ccc(-c2nc3ccc(C)cc3s2)cc1	3.2	11.1	30.7*	4.9	20.5	6.0
C/C(=N\NC(=O)c1nnn(-c2nonc2N)c1CN(C)c1ccccc1)c1ccccc1O	-17.9	-19.6	13.9*	1.8	-5.6	0.9
CSc1nc(N)nc(SCC(=O)OC(C)C)c1C#N	-4.2	-0.9	-2.3	-5.2	0.4	-2.2
O=C1C2C3C=CC(CC3)C2C(=O)N1/N=C/c1ccc(O)c(O)c1 (stereo not given)	5.7	0.4	0.5	1.5	-21.6	1.1
CCCCCn1ccc(=N)cc1	-2.2	-2.1	11.0*	0.7	-0.3	-3.1
Cc1ccc(C)c(N2CCN(S(=O)(=O)c3ccc4c(c3)CC(=O)N4C)CC2)c1	6.9	11.3	-3.8	-2.5	13.1	2.5
N#CCCN(C(=O)COC(=O)CCc1nc2ccccc2c(=O)[nH]1)c1ccccc1F	nt	-7.7	13.0*	5.8	-4.6	nt
COc1ccc(C2CC(c3cccc(F)c3)=NN2c2ccc(S(N)(=O)=O)cc2)cc1 (stereo not given)	nt	nt	36.8*	-10.6	3.2	nt
CC(C)(C)NC(=O)C(c1ccc(F)cc1)N(Cc1ccccc1Cl)C(=O)c1ccn[nH]1 (stereo not given)	-3.7	-4.1	1.8	-8.8	-0.4	2.9
CC1CCCCC1NC(=O)c1cccc(N2C(=O)C3C4C=CC(C4)C3C2=O)c1 (stereo not given)	-4.4	9.3	-2.0	-6.8	11.6	-0.7
CC(=O)Nc1cccc(C(=O)Nc2ccccc2C(=O)O)c1	0.6	-12.0	-2.1	-7.7	-1.2	-1.4
O=[N+]([O-])c1ccc(/C=C2\CCC(C3=CCCC3)=C2N2CCOCC2)cc1	-16.6	-5.7	2.1	1.6	8.7	9.5
Cc1cc(=O)n2[nH]c(SCc3ccccc3Cl)nc2n1	4.4	1.2	17.5*	2.0	-8.6	-4.5
FC(F)(F)Sc1ccc(NC(=S)NCc2ccccc2)cc1	5.4	2.5	19.9*	-6.4	-3.8	2.2
CC(C)(C)CC(=O)NC(=S)Nc1ccccc1C(F)(F)F	-6.0	2.1	14.0*	-7.5	-0.9	-1.5
COc1ccc(CCN2CC(C(=O)NCc3cccc(F)c3)CCC2=O)cc1 (stereo not given)	nt	nt	nt	nt	-1.0	nt
COc1ccc(N=c2oc3cc(O)ccc3cc2C(=O)Nc2ccccn2)cc1OC	4.0	-3.2	14.8*	-16.3	8.7	4.8
COc1ccc(NC(=O)N(C)C[C@H]2Oc3ccc(NC(=O)c4ccncc4)cc3C(=O)N([C@H](C)CO)C[C@@H]2C)cc1	nt	nt	4.0	3.6	0.8	nt
SMILES	EBNA-1 inhibitor	ZTA DNA inh	GRIN3A LBD mod	dFosB activator	Rpn11 inh	TPT1 inhibitor
CCC(C)NC(=O)CNC(=O)c1nn(-c2ccc(OC)cc2OC)c(=O)c2ccccc12 (stereo not given)	-4.2	-6.9	-1.3	-8.1	1.0	3.4
N#Cc1c(N)nc2c(c1-c1ccncc1)CCCCCC2	2.7	2.0	36.0*	-0.9	-1.8	-3.6
CC1(C(=O)Nc2ccc3c(c2)OCO3)CCN1C(=O)CCc1ccc(Cl)cc1Cl (stereo not given)	nt	nt	nt	nt	11.8	nt
O=C(Nc1ccc(S(=O)(=O)N2CCCC2)cc1)c1ccc([N+](=O)[O-])o1	nt	nt	27.3*	-16.9	-1.3	nt
COc1cccc(Nc2n[nH]c(=S)s2)c1	-2.3	-10.1	1.4	4.3	0.5	-3.8
Fc1ccccc1N=C1NN=C(c2ccccc2)CS1	-15.7	-0.3	13.5*	-6.0	-0.5	-1.0
CC(=O)c1ccc(N2CCN(C(=O)c3ccc(NC4=NC5CS(=O)(=O)CC5S4)cc3)CC2)cc1 (stereo not given)	-6.2	-4.0	-0.3	-0.9	-1.9	-0.5
COC(=O)c1sccc1-c1ccc(C(=O)Nc2cccc(Cl)c2)o1	-2.8	3.6	24.1*	-6.8	1.7	13.5
CCN1C(=O)C(CC(=O)Nc2ccc(Br)cc2)N(CCCc2ccccc2)C1=S (stereo not given)	-5.4	-4.9	16.0*	-9.7	-5.2	-1.0
O=C(Nc1nc(-c2ccccc2)cs1)c1cccc([N+](=O)[O-])c1	0.1	14.1	24.4*	2.0	-0.4	3.1
O=C(N/N=C/c1c[nH]c2ccc(Br)cc12)C1CC1	3.8	-2.4	10.4*	-3.0	-4.1	0.8
Cc1cc(C(=O)COC(=O)c2cccnc2Cl)c(C)n1-c1c(C)n(C)n(-c2ccccc2)c1=O	-12.1	-8.6	-1.7	-2.8	-3.3	2.1
CCN(CC)S(=O)(=O)c1cccc(C(=O)Nc2cc3oc4ccccc4c3cc2OC)c1	-8.4	-7.0	22.0*	-10.8	1.6	0.8
COc1cc(/C=N/NC(N)=S)ccc1OCc1ccc(C)cc1	-1.0	-8.0	25.5*	3.9	1.5	-3.1
CC(C)(C)c1ccc(SCCc2cccnc2)cc1	-6.7	-11.9	0.8	5.8	6.2	1.0
COc1ccc(NC(=O)COC(=O)CCCOc2ccc(Cl)cc2Cl)cc1	-5.2	-19.8	27.2*	-4.6	4.9	-1.4
CCC(C)(O)c1[nH]c2ccc(C#N)cc2c1C (stereo not given)	-5.5	11.7	3.2	2.8	-7.1	0.1
CCCCc1ccc(S(=O)(=O)NCCCN2CCCC2=O)cc1	2.4	10.4	0.8	-2.9	-4.6	0.6
Cc1noc(/C=C/N(C)C)c1S(=O)(=O)N1CCCC(C(=O)N2CCCCC2)C1 (stereo not given)	-4.4	4.5	14.1*	-6.8	-3.3	8.6
COc1cc2c(cc1OC)C(C)N(C(=O)c1cc(C)on1)CC2 (stereo not given)	12.0	-6.7	13.0*	3.6	1.1	-1.0
O=C(N/C(=C/c1cccc([N+](=O)[O-])c1)C(=O)N1CCCCCC1)c1cccs1	1.0	3.2	14.9*	-7.6	-9.4	-0.6
CC1Cc2ccccc2N1C(=O)CN1C(=O)NC(C)(CCc2ccccc2)C1=O (stereo not given)	-9.1	-9.3	-3.6	-8.2	-2.3	1.9

Assay outcomes: PubChem BioAssay, several laboratories
